Experimental findings from the OligoGym collection are described below.
Further: reference of the scale not given here.

For one test, the target named is CNGB1. As to the kind of experiment: pooled miR-30 sensor sort-seq; sequence = guide strand. The conditions noted are these: shRNA.
Consider TAGTAGGTCTGTCCGGCGGTGG, for which the sensor-assay potency score (higher = more potent) is -0.909. With TTGTCCGTAATGATGTCCCCGC, the sensor-assay potency score (higher = more potent) is -0.775. The same measure, in the same setting: in the case of TTTCTCCAAACACAGATCCAGC it was -1.37; in that of TAGGACATACATCAGGTTGGTC, 0.2. The sequence TTTGCTAACGATGTTGTAGTTC displayed a sensor-assay potency score (higher = more potent) of 0.184. For TTTCTTCCGGAGTAACTTCTGA, the sensor-assay potency score (higher = more potent) is -0.522.

As for TTCATGTACTTCACCGTGCTGT, the sensor-assay potency score (higher = more potent) was 0.284. On to TTCACCGTGCTGTCCATGCAGC, for which the sensor-assay potency score (higher = more potent) is -0.762.

For TTTGAACTTGCAGCAGAGCATG, the sensor-assay potency score (higher = more potent) was -1.2.

The target of the next test is CNN2. Described as above. The note with it: shRNA.
TTGTCGGTTCCCAGCTTGGTAT: the sensor-assay potency score (higher = more potent) was -1.75. Still for that read-out and setting: in the case of TTGACTGGCAGCACTGAACGGG it was -0.107; in that of TTGGGGTCATATATCTGCCGGC, -0.73; in that of TTGCGTTTGGTCCACAGTCGTA, -1.13. Same read-out and setting: to ATGAGTGTGCATAAGATAGTTC belongs -0.603; to TCATATTTGGACAGGAGCCGGT, -0.85; to TAGCTGGTGCCAGTTCTGCATG, -1.58.

TTGGACAGGTTTTCTAGCTGGT registered a sensor-assay potency score (higher = more potent) of 0.325. As for TTCTTTTGTGAATACTTCCTGA, the sensor-assay potency score (higher = more potent) was -0.256. Still for that read-out and setting: in the case of TGTAGCTTGTTCATGAGTGTGC it was 0.544. On the same count and under the same terms, in the case of TAGCTTGTTCATGAGTGTGCAT it was -0.436; in that of TCATAGAGATGCCTTCTCGTGC, -0.57. Same read-out and setting: in the case of TAGCACTCTCTCCACTGTCCTT it was -0.91; in that of TAAGATAGTTCCATCCTTCAGG, -0.219; in that of TAGAGATGCCTTCTCGTGCCGT, -0.0875. As to TGTCACACTTGTCGGTTCCCAG, the sensor-assay potency score (higher = more potent) was -0.793. Same read-out and setting: to TTGGTATCATAGATGTGCCGCC belongs -0.285; to AATACTTCCTGAAACTTGCGGG, 0.259; to TTTCTTTTGTGAATACTTCCTG, 0.659. The same measure, in the same setting: in the case of TTGGACAGGAGCCGGTTCTTGA it was -0.733. The sequence TCTGTTGGTCTGAAGGTCCTAG displayed a sensor-assay potency score (higher = more potent) of 0.303. Still for that read-out and setting: in the case of TTGATGAAGTTGGACAGGTTTT it was -0.865.

As for TGGCTGGCACACTTGTTCGTGC, the sensor-assay potency score (higher = more potent) was -1.46. With TATTTCACATTATCTCACGGAG, the sensor-assay potency score (higher = more potent) was -0.296.

In the next test the target is CNOT1. The description is as above. The note with it: shRNA.
As for TATTCTTCAAACAAGTTCCTTA, the sensor-assay potency score (higher = more potent) amounted to 0.402. Consider TACAGTTAAATACTTCTCGTTC, for which the sensor-assay potency score (higher = more potent) is -0.0593. As for TATCTCTTTACTAAAGTGCTGG, the sensor-assay potency score (higher = more potent) was -0.169.

TAACTTTAAGTCATGCTCCTGA had a sensor-assay potency score (higher = more potent) of 0.328. Consider TTGAAATCCAGGATGGTCCAGT, for which the sensor-assay potency score (higher = more potent) worked out at 0.513.

Regarding TTATATGTAACTCTTTATCAGG, the sensor-assay potency score (higher = more potent) is -0.895. TTTTGTGTCATATTTGACTGTG yielded a sensor-assay potency score (higher = more potent) of 0.162.
